Source: ChEMBL document CHEMBL3988442, “University of Dundee, Small-Polar-MMV Screening Library” (2021)
Where “and” joins values, the source holds several entries; their conditions need not be identical. Identical values can stand only once. For part of these data: Measured potencies and affinities stand elsewhere.

Columns and labels:
Set-up in all cases: scale not given: direction of the effect not stated beside the values
[1] = target: Protein translocase subunit SecA (Escherichia coli (strain K12)) (UniProt P10408); test: Assay to Identify E. coli SecA ATPase Inhibitors; format: functional; conditions: 30 µM
Protein translocase subunit SecA (Escherichia coli (strain K12)), sequence (P10408 whole entry): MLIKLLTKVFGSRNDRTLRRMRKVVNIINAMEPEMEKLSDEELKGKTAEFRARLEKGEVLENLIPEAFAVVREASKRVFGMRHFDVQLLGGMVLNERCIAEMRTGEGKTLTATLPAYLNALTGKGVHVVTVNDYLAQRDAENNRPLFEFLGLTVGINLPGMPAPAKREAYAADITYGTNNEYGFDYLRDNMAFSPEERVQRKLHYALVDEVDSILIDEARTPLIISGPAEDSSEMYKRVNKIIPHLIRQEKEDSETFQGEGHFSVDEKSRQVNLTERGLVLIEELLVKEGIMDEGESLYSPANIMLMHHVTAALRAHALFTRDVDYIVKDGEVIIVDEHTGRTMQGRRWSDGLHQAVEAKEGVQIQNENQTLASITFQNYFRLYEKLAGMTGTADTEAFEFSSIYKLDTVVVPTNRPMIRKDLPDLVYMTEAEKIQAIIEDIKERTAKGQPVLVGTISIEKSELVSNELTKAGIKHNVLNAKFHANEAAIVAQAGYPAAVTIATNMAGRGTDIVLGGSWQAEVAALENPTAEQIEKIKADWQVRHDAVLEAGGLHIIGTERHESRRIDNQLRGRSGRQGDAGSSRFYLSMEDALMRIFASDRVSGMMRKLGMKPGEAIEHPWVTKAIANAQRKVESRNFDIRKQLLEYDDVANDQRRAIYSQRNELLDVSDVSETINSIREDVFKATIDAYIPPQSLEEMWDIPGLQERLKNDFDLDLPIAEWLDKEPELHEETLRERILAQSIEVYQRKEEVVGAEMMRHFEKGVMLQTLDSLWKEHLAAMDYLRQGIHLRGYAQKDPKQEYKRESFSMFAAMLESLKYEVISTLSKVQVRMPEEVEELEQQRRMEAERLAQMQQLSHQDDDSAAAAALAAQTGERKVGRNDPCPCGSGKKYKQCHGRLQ

[2] = target: T1, Ubiquitin-activating enzyme e1, putative (Leishmania donovani (strain BPK282A1)) (UniProt E9BSI1); test: Leishmania donovani Ubiquitin Activating Enzyme (LdE1); format: functional; conditions: 30 µM
T1 sequence (whole entry): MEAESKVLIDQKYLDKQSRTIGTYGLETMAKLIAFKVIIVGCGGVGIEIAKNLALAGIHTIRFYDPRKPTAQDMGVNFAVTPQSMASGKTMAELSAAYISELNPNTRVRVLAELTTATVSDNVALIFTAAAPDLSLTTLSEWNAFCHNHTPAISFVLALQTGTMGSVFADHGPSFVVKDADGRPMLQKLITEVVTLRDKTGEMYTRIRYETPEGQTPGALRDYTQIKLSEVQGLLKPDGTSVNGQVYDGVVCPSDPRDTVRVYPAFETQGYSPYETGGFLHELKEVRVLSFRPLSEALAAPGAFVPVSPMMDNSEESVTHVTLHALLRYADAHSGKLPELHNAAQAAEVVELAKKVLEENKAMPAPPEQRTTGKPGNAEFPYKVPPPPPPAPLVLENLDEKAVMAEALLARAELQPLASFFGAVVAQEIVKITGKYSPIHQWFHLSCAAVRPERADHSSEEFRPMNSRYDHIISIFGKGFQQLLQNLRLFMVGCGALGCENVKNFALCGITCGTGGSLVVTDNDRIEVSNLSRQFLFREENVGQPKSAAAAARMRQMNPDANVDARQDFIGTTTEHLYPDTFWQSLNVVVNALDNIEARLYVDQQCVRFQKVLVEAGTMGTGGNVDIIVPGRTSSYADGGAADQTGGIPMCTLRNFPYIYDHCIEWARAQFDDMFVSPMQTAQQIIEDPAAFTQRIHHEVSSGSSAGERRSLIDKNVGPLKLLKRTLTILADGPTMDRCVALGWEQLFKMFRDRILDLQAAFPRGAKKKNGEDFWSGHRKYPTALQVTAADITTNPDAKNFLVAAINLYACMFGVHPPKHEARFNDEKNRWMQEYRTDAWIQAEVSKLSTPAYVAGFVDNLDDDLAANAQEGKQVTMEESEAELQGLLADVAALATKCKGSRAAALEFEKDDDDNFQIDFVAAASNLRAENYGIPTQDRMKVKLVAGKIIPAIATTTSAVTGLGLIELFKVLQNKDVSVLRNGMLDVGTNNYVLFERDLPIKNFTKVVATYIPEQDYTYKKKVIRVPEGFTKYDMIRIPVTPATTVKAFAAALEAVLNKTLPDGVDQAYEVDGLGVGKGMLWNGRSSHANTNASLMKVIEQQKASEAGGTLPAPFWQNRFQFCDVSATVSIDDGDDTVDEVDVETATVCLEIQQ

[3] = target: AMP-activated protein kinase, AMPK (Homo sapiens) (UniProt P54646+O43741+P54619+Q9UGJ0+Q9Y478+Q13131+Q9UGI9); test: AMP-dependent Kinase enzyme assay. An in vitro enzyme assay that detects ADP turnover that is directly proportional to AMPK activity. This uses naive AMPK that is activated during the assay with MK-8722; format: functional; conditions: 30 µM
[4] = target: Sialic acid-binding Ig-like lectin 9 (Homo sapiens) (UniProt Q9Y336); test: Hs-Siglec9 ALPHAscreen SOP 20170721; conditions: 10 µM
Sialic acid-binding Ig-like lectin 9 (Homo sapiens), sequence (Q9Y336 whole entry): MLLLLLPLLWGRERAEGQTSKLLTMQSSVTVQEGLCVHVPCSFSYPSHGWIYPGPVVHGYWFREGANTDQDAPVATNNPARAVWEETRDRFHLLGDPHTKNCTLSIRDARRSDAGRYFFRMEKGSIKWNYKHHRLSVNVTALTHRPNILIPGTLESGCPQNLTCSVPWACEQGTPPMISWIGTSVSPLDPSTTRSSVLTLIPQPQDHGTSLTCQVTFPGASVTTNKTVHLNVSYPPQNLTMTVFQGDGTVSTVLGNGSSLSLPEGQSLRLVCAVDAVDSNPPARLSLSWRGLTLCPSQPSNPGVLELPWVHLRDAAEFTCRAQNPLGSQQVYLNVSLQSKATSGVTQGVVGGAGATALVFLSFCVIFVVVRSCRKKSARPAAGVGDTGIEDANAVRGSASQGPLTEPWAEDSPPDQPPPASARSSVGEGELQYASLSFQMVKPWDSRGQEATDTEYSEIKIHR

Trypanosoma cruzi = test: Trypanosoma cruzi phosphomannomutase and mannose-1-phosphate guanylyltransferase assay; format: functional; conditions: 10 µM
[5] = target: T2, Arginase-2, mitochondrial (Homo sapiens) (UniProt P78540); test: in vitro enzyme assay to detect the production of urea directly proportional to the activity of Arginase II; format: functional; further: in the data most compounds retested in dose-response had high values
T2 sequence (whole entry): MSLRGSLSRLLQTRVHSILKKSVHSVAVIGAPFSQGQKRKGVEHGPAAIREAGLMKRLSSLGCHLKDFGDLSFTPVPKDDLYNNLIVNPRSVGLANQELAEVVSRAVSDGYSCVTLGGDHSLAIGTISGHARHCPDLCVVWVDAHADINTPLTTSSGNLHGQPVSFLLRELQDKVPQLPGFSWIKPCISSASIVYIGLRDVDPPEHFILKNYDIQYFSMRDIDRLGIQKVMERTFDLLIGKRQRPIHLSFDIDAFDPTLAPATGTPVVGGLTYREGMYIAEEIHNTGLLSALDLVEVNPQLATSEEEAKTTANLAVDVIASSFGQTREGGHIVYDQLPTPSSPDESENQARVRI

[6] = target: T3, Proteasome subunit beta (Trypanosoma cruzi) (UniProt O96673); test: Trypanosoma cruzi proteasome chymotrypsin-like activity (TcProtChymo) assay.; further: in the data most compounds retested in dose-response had high values; format: functional; conditions: 9.37 µM
T3 sequence (whole entry): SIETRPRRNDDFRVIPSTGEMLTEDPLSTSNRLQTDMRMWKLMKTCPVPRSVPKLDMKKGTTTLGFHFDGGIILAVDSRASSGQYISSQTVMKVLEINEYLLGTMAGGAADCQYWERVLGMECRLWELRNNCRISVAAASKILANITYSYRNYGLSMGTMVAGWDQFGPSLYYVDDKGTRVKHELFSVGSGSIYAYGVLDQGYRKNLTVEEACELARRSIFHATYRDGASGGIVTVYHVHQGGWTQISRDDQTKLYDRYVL

N/A = test: Trypanosoma cruzi proteasome luciferase counter-screen; format: functional; conditions: 9.37 µM
Homo sapiens = organism: Homo sapiens; test: To identify inhibition of the IFN signalling (Jak-Stat) pathway via expression of an eGFP reporter gene under the control of an IFN-stimulated response element (ISRE) containing MxA promoter.; format: functional; conditions: 30 µM
[7] = target: T4, Tyrosyl-tRNA synthetase, putative (Trypanosoma cruzi (strain CL Brener)) (UniProt Q4DSP6); test: Trypanosoma cruzi tyrosyl tRNA synthetase (TcYRS) _High Tyrosine SOP; format: functional; conditions: 30 µM; further: in the data most compounds retested in dose-response had high values
T4 sequence (whole entry): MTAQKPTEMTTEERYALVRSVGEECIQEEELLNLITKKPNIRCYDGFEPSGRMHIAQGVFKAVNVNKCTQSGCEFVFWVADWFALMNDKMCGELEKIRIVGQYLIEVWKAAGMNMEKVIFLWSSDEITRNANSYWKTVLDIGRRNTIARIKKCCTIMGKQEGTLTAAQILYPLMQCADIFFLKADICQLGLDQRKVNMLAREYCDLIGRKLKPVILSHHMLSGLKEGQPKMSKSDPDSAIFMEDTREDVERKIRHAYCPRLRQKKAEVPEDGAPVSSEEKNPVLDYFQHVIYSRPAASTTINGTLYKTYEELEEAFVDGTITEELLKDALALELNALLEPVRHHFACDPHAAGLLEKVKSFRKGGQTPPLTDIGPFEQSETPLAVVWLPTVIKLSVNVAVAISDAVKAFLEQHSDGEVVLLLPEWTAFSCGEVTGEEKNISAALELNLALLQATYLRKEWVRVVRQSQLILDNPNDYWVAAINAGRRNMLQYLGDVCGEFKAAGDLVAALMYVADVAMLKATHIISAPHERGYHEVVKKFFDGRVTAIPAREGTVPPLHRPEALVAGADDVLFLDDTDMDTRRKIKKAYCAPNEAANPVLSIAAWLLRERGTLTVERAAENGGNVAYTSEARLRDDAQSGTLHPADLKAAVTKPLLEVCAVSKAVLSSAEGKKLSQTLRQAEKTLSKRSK

[8] = target: T4, Tyrosyl-tRNA synthetase, putative (Trypanosoma cruzi (strain CL Brener)); test: Trypanosoma cruzi tyrosyl tRNA synthetase (TcYRS) SOP; format: functional; conditions: 30 µM
[9] = target: Chromo domain-containing protein 1 (Saccharomyces cerevisiae (strain ATCC 204508 / S288c) (Baker's yeast)) (UniProt P32657); test: ScCHD-1 Enzyme Inhibition Assay; format: functional; conditions: 30 µM; further: in the data most compounds retested in dose-response had high values
Chromo domain-containing protein 1 (Saccharomyces cerevisiae (strain ATCC 204508 / S288c) (Baker's yeast)), sequence (P32657 whole entry, the tested form may be a part): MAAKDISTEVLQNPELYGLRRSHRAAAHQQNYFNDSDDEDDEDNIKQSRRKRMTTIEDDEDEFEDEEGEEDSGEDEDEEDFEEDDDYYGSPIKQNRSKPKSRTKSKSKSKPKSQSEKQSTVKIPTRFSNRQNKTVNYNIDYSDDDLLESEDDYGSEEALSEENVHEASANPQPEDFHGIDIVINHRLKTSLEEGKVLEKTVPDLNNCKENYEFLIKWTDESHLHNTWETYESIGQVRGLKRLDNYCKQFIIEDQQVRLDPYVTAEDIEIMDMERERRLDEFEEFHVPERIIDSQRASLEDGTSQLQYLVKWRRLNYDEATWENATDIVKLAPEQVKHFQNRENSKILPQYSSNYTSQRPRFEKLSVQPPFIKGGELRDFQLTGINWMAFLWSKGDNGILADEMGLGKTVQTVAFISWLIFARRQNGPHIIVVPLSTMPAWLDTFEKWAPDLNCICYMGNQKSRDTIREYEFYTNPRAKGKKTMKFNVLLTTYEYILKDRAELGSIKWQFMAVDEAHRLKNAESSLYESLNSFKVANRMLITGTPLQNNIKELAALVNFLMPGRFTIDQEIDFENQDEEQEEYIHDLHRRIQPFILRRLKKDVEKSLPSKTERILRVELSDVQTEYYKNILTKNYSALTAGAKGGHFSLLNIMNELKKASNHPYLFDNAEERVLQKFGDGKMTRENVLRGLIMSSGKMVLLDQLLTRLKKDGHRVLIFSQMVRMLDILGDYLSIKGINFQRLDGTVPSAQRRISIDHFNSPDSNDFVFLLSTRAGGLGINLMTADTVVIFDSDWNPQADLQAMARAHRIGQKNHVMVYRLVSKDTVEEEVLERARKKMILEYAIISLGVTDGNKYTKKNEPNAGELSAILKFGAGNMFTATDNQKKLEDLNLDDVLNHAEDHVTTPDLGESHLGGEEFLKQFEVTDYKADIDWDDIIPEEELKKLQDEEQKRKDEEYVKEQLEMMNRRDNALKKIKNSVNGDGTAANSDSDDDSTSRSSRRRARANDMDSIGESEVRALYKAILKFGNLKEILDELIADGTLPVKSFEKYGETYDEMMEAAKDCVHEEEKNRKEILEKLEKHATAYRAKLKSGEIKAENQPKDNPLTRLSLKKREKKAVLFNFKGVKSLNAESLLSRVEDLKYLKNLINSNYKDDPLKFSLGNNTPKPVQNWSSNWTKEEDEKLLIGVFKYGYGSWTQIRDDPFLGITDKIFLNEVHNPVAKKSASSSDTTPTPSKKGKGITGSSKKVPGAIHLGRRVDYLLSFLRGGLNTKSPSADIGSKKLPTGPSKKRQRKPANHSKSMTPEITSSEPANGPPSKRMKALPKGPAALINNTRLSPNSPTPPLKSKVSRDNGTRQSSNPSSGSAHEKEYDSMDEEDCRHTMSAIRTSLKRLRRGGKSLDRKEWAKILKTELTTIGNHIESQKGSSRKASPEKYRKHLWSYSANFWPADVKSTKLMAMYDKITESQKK

SMILES | Percent Effect [1] | Percent Effect [2] | Percent Effect [3] | Percent Effect [4] | Percent Effect (Trypanosoma cruzi) | Percent Effect ([5]; 33.3 µM) | Percent Effect [6] | Percent Effect (N/A) | Percent Effect (Homo sapiens) | Percent Effect [7] | Percent Effect [8] | Percent Effect [9] | Percent Effect ([5]; 30 µM)
Cc1cnn(CC2CCCN2CC(=O)N(C)Cc2ccc(C)o2)c1 (stereo not given) | -0.338% | 0% | -4.82% | 2.25% | 5.21% | 0.476% | 34.4% and 30.7% and 30.2% | 12.9% and 15.3% | -9.55% | 5.82% | 7.32% | -2.6% | –
OC(CN(Cc1ccccc1)Cc1ccncc1)c1cccs1 (stereo not given) | 3.55% | 2.7% | -2.19% | 5.24% | 4.79% | 25.1% | 10.2% | – | 5.3% | 1.07% | 6.17% | -8.61% | 5.95%
Cc1ccc([C@@H]2CN(S(=O)(=O)C(C)C)C[C@H]2N(C)C)cc1 | -6.03% | 13.5% | -2.84% | 23.9% | 7.33% | 4.22% | -0.258% | – | -1% | 3.23% | 18.5% | -8.94% | -14.6%
CCn1c(Nc2ccccc2OC)nc2c(C)nn(C)c2c1=O | -1.82% | 6.67% | 3.08% | -2.73% | -6.88% | -4.4% | 16.3% | – | 10.6% | 8.47% | 10.3% | -10.1% | -9.19%
Cc1ccccc1-c1cncc(C2CCN(C(=O)CN(C)C)CC2)n1 | -4.06% | 6.76% | 14.4% | -6.59% | -4.74% | -8.59% | 9.83% | – | 19.1% | 0% | 1.3% | -14.4% | -1.62%
CN(C)C(=O)[C@@H]1CCO[C@@H]2CCN(Cc3ccccc3)C[C@@H]21 | -1.18% | 2.7% | -0.272% | -1.07% | -6.45% | 2.92% | 20.5% | – | 10% | 7.92% | 8.54% | -0.0601% | -1.62%
O=C1CC(c2ccsc2)c2c(n(C3CCOCC3)[nH]c2=O)N1 (stereo not given) | -5.06% | -30.7% | -12.7% | 0.762% | 2.36% | 2.64% | 16.4% | – | 1.56% | 6.35% | 15.4% | -7.86% | 2.7%
O=C(Nc1ccc(F)c(Br)c1)N1CCCC1 | -2.64% | -2.7% | 4.93% | -0.317% | -4.49% | 2.92% | 53.1% and 53% and 53.3% | 8.61% and 7.62% | 18.2% | -34.6% | 3.66% | -3.18% | –
O=c1[nH]c2c(c(=O)n1C1CCCCC1)CCC2Nc1ccccc1 (stereo not given) | -1.62% | -4% | -24.6% | -0.297% | 0.393% | 1.58% | 9.8% | – | 11.8% | -1.06% | 0% | 0.309% | -11.3%
Cc1nc(C2CCCN2C(=O)CNS(C)(=O)=O)no1 (stereo not given) | -2.65% | 5.33% | -7.92% | -1.69% | -0.876% | 0% | 10.5% | – | 5.88% | 7.1% | 18.5% | -12.8% | -12.4%
